The record followed here is PubChem BioAssay (NCATS).

Where “and” joins values, the source holds several entries; their conditions need not be identical. Equal values may be shown once. Inconclusive results are not listed. Values without a mark were called inactive. Calls of active or inactive are those of the source. Calls follow the shape of the dose curve; as a rule, active = well fitted inhibition curve with a large enough effect; inconclusive = small, poorly fitted or top-dose-only effect; inactive = flat fitted curve, though single readings scatter.

For one experiment, the system named is CRL-7250. The experiment can be described thus: Cytotoxic Profiling of Annotated Libraries Using Quantitative High-Throughput Screening (AID 1296008). Also: nearly all actives have a fitted effect of over 60% in size. The note with it: Five cell lines viability, CellTiter-Glo ATP luminescence, 48-72 h; max response: hits give low values. In outline:
(§1)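 Cytotoxicity was measured as CellTiter-Glo ATP luminescence, read after 10 min at room temperature. Compound treatment of the cells lasted 48 or 72 hr at 37 degrees Celsius in a qHTS format.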
For orientation: Cellular ATP, detected with luciferase, serves as a proxy for viable cell number.

The subject of a further experiment is HEK293. The description is as above. The note with it: Five cell lines viability, CellTiter-Glo ATP luminescence, 48-72 h; max response: hits give low values. In outline:
as §1
% is scaled to controls: 0 for no effect and ±100 for the full control effect; potency is read from the fitted curve at half-maximal effect.

Regarding `Cc1cc(Nc2nc(N[C@@H](C)c3ccc(F)cc3)c(C#N)cc2F)n[nH]1`, the Potency is 16.6 µM (active) and 7.31 µM (active) in the experiment with CRL-7250; 2.64 µM (active) and 1.3 µM (active) in the experiment with HEK293.

`CN1CCN(c2cc(C(=O)Nc3ccc4c(c3)-c3c(c(C(N)=O)nn3-c3ccc(F)cc3)CC4)c(Cl)cn2)CC1`: the max response with CRL-7250 is -32.2%. The Potency in the experiment with HEK293 is 20.9 µM (active).

Take `Cc1nc2cnc3ccc(C#Cc4cccnc4)cc3c2n1-c1ccc(C(C)(C)C#N)cc1`: the Potency is 0.0469 µM (active) in the experiment on CRL-7250 and 0.0743 µM (active) with HEK293.

For the molecule `CC(C)C[C@H](NC(=O)CNC(=O)c1cc(Cl)ccc1Cl)B(O)O`, the Potency was 1.48 µM (active) in the experiment on CRL-7250 and 1.18 µM (active) in the experiment with HEK293.

For `CCOc1cc2ncc(C#N)c(Nc3ccc(F)c(Cl)c3)c2cc1NC(=O)C=CCN(C)C`, the Potency was 0.105 µM (active) in the experiment with CRL-7250 and 1.87 µM (active) in the experiment on HEK293.

As for `C=CCn1c(=O)c2cnc(Nc3ccc(N4CCN(C)CC4)cc3)nc2n1-c1cccc(C(C)(C)O)n1`, the max response in the experiment with CRL-7250 is -7.63%. In the experiment with HEK293, the Potency was 235 nM (active) and 920 nM (active).

In the case of `COC(=O)Nc1ccc(-c2nc(N3CCOCC3)c3cnn(C4CCN(Cc5cccnc5)CC4)c3n2)cc1`, the Potency with CRL-7250 was 118 nM (active) and 1.3 µM (active); with HEK293, 66.2 nM (active) and 1.46 µM (active).

As for `CC(C)(O)c1cc2nc(-c3cnc(N)nc3)nc(N3CCOCC3)c2s1`, the Potency is 148 nM (active) and 731 nM (active) in the experiment on CRL-7250; 372 nM (active) and 1.3 µM (active) with HEK293.

`COc1cc(C(=O)N2CCC(N3CCN(C)CC3)CC2)ccc1Nc1ncc2c(n1)N(C)c1ccccc1C(=O)N2C`: the Potency was 3.66 µM (active) in the experiment on CRL-7250; 11.8 µM (active) and 9.2 µM (active) in the experiment with HEK293.

In the case of `Cc1ccc(C(N)=O)cc1Nc1nccc(-c2cn(C(C)C)c3cnccc23)n1`, the results for the Potency with CRL-7250 and in the experiment with HEK293 were 11.6 µM (active) and 6.51 µM (active), respectively.

On to `Cc1cn2c(-c3cn[nH]c3)cnc2c(Nc2ccc(C(=O)N3CCNCC3)cc2F)n1`, for which the Potency with CRL-7250 is 6.51 µM (active); with HEK293, 16.4 µM (active).

As for `O=C(NCCCNc1nc(Nc2cccc(NC(=O)N3CCCC3)c2)ncc1I)c1cccs1`, the Potency was 5.9 µM (active) with CRL-7250 and 20.9 µM (active) in the experiment on HEK293.

For `CNC(=O)c1cc(Oc2ccc(NC(=O)Nc3cc(C(C)(C)C)nn3-c3ccc4ncccc4c3)c(F)c2)ccn1`, the Potency with CRL-7250 is 13.2 µM (active) and 18.4 µM (active); in the experiment with HEK293 it was 23.5 µM (active).

Turning to `O=C(NCCS(=O)(=O)c1ccc(C(F)(F)F)cn1)c1ccc(Cl)cc1`, the max response in the experiment on CRL-7250 was 2.65%; with HEK293 it was -5.18%.

In the case of `COc1cc(C(C)C)c2c(c1)S(=O)(=O)N(COc1cc(=O)n3cccc(OCCN4CCCCC4)c3n1)C2=O`, the max response in the experiment with CRL-7250 is -9.13%; with HEK293, -21.7%.

As to `Cc1cnc(Nc2ccc(F)cc2Cl)nc1-c1c[nH]c(C(=O)N[C@H](CO)c2cccc(Cl)c2)c1`, the Potency in the experiment on CRL-7250 is 18.7 µM (active) and 20.6 µM (active). Moreover, the max response in the experiment with HEK293 was -111%.

As for `CCN1CCN(CC(=O)Nc2ccc(-c3cccc4c(=O)cc(N5CCOCC5)oc34)c3sc4ccccc4c23)CC1`, the Potency with CRL-7250 was 2.35 µM (active); with HEK293, 1.18 µM (active).

As for `Nc1ccccc1NC(=O)c1ccc(CNc2nccc(-c3cccnc3)n2)cc1`, the Potency with CRL-7250 is 4.18 µM (active) and 5.17 µM (active); in the experiment on HEK293, 1.64 µM (active).

With `COc1cccc(-c2ccc(NC(=O)C3=C(C(=O)O)CCC3)c(F)c2)c1`, in the experiment with CRL-7250, the max response is -3.86% and -6.53%. In addition, the Potency with HEK293 was 7.43 µM (active) and 6.51 µM (active).

For `Cc1ccc(-c2ncn(-c3ccc(Nc4nccc(-c5cccc(N6CCOCC6)c5)n4)cc3)n2)cn1`, the Potency is 0.118 µM (active) with CRL-7250 and 0.332 µM (active) in the experiment with HEK293.

For `Nc1nccc(Oc2ccc(NC(=O)c3c[nH]cc(-c4ccc(F)cc4)c3=O)cc2F)c1Cl`, the Potency in the experiment with CRL-7250 is 18.7 µM (active); in the experiment with HEK293 it was 11.8 µM (active) and 13 µM (active).

On to `CC(=O)c1c(C)c2cnc(Nc3ccc(N4CCNCC4)cn3)nc2n(C2CCCC2)c1=O`, for which the max response is -3.02% in the experiment with CRL-7250 and -2.77% with HEK293.

As for `CN1CCC(CNc2ccc3ncc(-c4cccc(OC(F)(F)F)c4)n3n2)CC1`, the Potency with CRL-7250 was 4.69 µM (active); with HEK293 it was 23.5 µM (active).

For the molecule `CC(=O)OCC(=O)[C@@]1(O)[C@H](C)C[C@H]2[C@@H]3C=C(C)C4=Cc5c(cnn5-c5ccccc5)C[C@]4(C)[C@@H]3[C@@H](O)C[C@@]21C`, the Potency in the experiment on CRL-7250 was 20.9 µM (active); with HEK293, 13.2 µM (active).

With `O=C(Nc1cn[nH]c1-c1nc2ccc(CN3CCOCC3)cc2[nH]1)NC1CC1`, the Potency in the experiment on CRL-7250 is 1.3 µM (active); in the experiment with HEK293, 10.5 µM (active) and 3.66 µM (active).
